Data reported in PubChem BioAssay.

Assay: TLR3 IRF3 reporter activation blockers – cell-based, poly I:C stimulus, luciferase, 10K MLSCN set, primary screen (AID 602277)
Conditions: HEK293-TLR3 RL24 IRF3 luciferase reporter, at 10 µM, hits give high values;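 active = inhibition of the reporter signal at or above 50%; inactive = inhibition below 50%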

inhibition, inactive:
CCOCCCNC(=O)CS(=O)(=O)Cc1nc(-c2cccc(OC)c2)oc1C 33.7%
Cc1ccc(Br)cc1S(=O)(=O)N1CCN(c2ccccc2)CC1 31.3%
Cn1c(=O)c(=O)n(C)c2cc(S(=O)(=O)N3CCN(c4cccc(C(F)(F)F)c4)CC3)ccc21 13.1%
Cc1cccc(N2CCN(C(=O)C3CCCN(S(=O)(=O)c4c(C)noc4C)C3)CC2)c1C (stereo unspecified) 1.25%
COc1ccc(-n2c(SCC(=O)N3CCCCC3C)nnc2-c2cccnc2)cc1 (stereo unspecified) 9.8%
NCc1cccc(-n2cccn2)c1 6.04%
COC(=O)CSC1=C(C#N)C(c2ccccc2)CC(=O)N1 (stereo unspecified) 21.9%
Oc1ccc(N2CCN(C(c3ccncc3)c3nnnn3C3CCCC3)CC2)cc1 (stereo unspecified) 26.3%
CCc1nc2scc(-c3ccccc3)c2c(=O)n1N -30.6%
CN(Cc1cccs1)C(=O)CCc1ccc(S(=O)(=O)N2CCOCC2)cc1 14.6%
CC1=C(C(N)=O)C(c2ccccn2)n2nc(SCc3ccccc3)nc2N1 (stereo unspecified) 0.00265%
CCOc1ccc(NC(=O)c2ccccc2O)cc1 -110%
O=S(=O)(c1ccc2ccccc2c1)N1CCCCC1 33.1%
N#CC1=C(N)OC(c2ccccc2)=C(C#N)C1c1ccc2c(c1)OCO2 (stereo unspecified) 10.8%
Cc1cc(C)c2c(=O)n(CC(=O)NCCCN3CCOCC3)sc2n1 40.4%
COC(=O)CNC(=O)COC(=O)c1cc(Cl)cc(Cl)c1N 3.33%
